Laboratory results taken from PubChem BioAssay (NCI).
Compounds without any hit were thinned out: in the full panel of roughly 83,000, 20% have a hit.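 Testing used 96-well plates and a 48-hour single-concentration exposure. Example: -40 means 40% of the starting cells died.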 A number with no mark means an inactive call. Active and inactive are the calls of the source. The calls were made as follows: active = growth percent below 10; inactive = the rest.

Tests used:
Test in all cases: NCI-60 one-dose screen, 48 h (100 = growth as untreated, 0 = no growth, -100 = all killed)
HCT-15 colon = settings: 10 µM unless noted
HT29 colon = settings: 10 µM unless noted
SNB-19 CNS = settings: 10 µM unless noted
U251 CNS = settings: 10 µM unless noted
PC-3 prostate = settings: 10 µM unless noted
SK-MEL-5 melanoma = settings: 10 µM unless noted
UACC-62 melanoma = settings: 10 µM unless noted
LOX IMVI melanoma = settings: 10 µM
SK-MEL-28 melanoma = settings: 10 µM unless noted
SK-MEL-2 melanoma = settings: 10 µM unless noted
EKVX NSCLC = settings: 10 µM unless noted
SN12C renal = settings: 10 µM unless noted
UO-31 renal = settings: 10 µM unless noted
ACHN renal = settings: 10 µM unless noted
CAKI-1 renal = settings: 10 µM unless noted
A498 renal = settings: 10 µM unless noted
CCRF-CEM leukemia = settings: 10 µM unless noted
MOLT-4 leukemia = settings: 10 µM unless noted
TK-10 renal = settings: 10 µM unless noted

Compound | growth (HCT-15 colon) | growth (HT29 colon) | growth (SNB-19 CNS) | growth (U251 CNS) | growth (PC-3 prostate) | growth (SK-MEL-5 melanoma) | growth (UACC-62 melanoma) | growth (LOX IMVI melanoma) | growth (SK-MEL-28 melanoma) | growth (SK-MEL-2 melanoma) | growth (EKVX NSCLC) | growth (SN12C renal) | growth (UO-31 renal) | growth (ACHN renal) | growth (CAKI-1 renal) | growth (A498 renal) | growth (CCRF-CEM leukemia) | growth (MOLT-4 leukemia) | growth (TK-10 renal)
CC12CC[C@@H]3[C@]4(C)COC(c5cn[nH]c5-c5cccc(Br)c5)O[C@@H]4CC[C@@]3(C)[C@@H]1CC(C1=CCOC1=O)O2 (stereo partly drawn) | 23.3% | 23.2% | 51.2% | 32.1% | 12.9% | 3.56% (active) | 20.9% | -8.01% (active) | 34% | 31.6% | 28.2% | 43.3% | 14.9% | 26.5% | 39.9% | 81.8% | 9.66% (active) | 4.43% (active) | 
COc1ccc2c(c1)c(-c1cc3nc(-c4cn(C)c5ncccc45)cc(N)n3n1)cn2C | -57.7% (active) | -95.5% (active) |  | -67% (active) | -1.31% (active) | -100% (active) | -89.8% (active) | -100% (active) | -97.2% (active) |  | -22.8% (active) | -60.2% (active) | -62.1% (active) | -100% (active) | -35.9% (active) | 16.6% | -22% (active) | -42.5% (active) | -27.8% (active)
C=C1CC[C@@H]2[C@]3(C)COC(c4cn[nH]c4-c4ccc(F)cc4)O[C@@H]3CC[C@@]2(C)[C@@H]1C/C=C1/C(=O)OCC1O (stereo partly drawn) | -56.8% (active) | -2.38% (active) | 21.6% | -83.2% (active) | 8.84% (active) | -79% (active) | -73.7% (active) | -100% (active) | -75.6% (active) |  | -6.56% (active) | -51.4% (active) | -80.4% (active) | -80.3% (active) | 1.51% (active) | 146% | -3.97% (active) | 1.15% (active) | -19.1% (active)
Cn1cc(-c2cc3nc(-c4cn(C)c5ncc(Br)cc45)cc(N)n3n2)c2cc(Cl)ccc21 | -77.6% (active) | -89.2% (active) | -74.2% (active) | -67.9% (active) | -62.5% (active) | -77.1% (active) |  | -95.1% (active) | -90.7% (active) | -76% (active) | -71.1% (active) | -87.9% (active) | -87.8% (active) | -100% (active) | -71.7% (active) | -1.96% (active) | -37.4% (active) | -47.5% (active) | -94.9% (active)
NS(=O)(=O)c1ccc(CCNC(=O)CSc2ccc(-c3ccc(Br)cc3)nn2)cc1 | 97.4% | 82.6% | 61.5% | 76% | 74% | 28.4% | 66.8% | 59.8% | 78.1% | 56.4% | 74.3% | 80.7% | 56.4% | 59.6% | 65.3% | 78.4% | 54.3% | 39% | 
CC12CC[C@@H]3[C@]4(C)COC(c5c(F)cccc5F)O[C@@H]4CC[C@@]3(C)[C@@H]1CC(C1=CCOC1=O)O2 (stereo partly drawn) | 80.4% | 76.5% | 63.2% | 80% | 56.4% | 47.4% | 50.4% | 73.1% | 88.8% |  | 70.3% | 66.6% | 76.4% | 35% | 87.2% | 106% | 74.8% | 52.6% | 93.5%
COc1ccc2[nH]c(O)c(N=NC(=O)Cn3c(-c4ccccc4)nc4cc(C)ccc43)c2c1 | 3.08% (active) | -1.1% (active) | 59.2% | 32.4% | 21.5% | -23.8% (active) |  | 38.3% | -23.6% (active) | 88.4% | 66.3% | -73.7% (active) | 49.7% | 41.1% | 61.9% | 119% | 8.31% (active) | 18.5% | 97.7%
CC(C)c1sc(NC(=O)c2cc(NC(=O)c3cc(NC(=O)c4cscn4)cn3C)cn2C)nc1C(=O)NCCCN(C)C | 98.6% | 2.45% (active) | -9.66% (active) | -38.4% (active) | -26.3% (active) | -3.44% (active) | -73.5% (active) | -94% (active) | -16.3% (active) |  | 27% | 19.1% | 85% | 98.7% | 91% | 113% | 1.16% (active) | 5.49% (active) | 85.3%
CCOC(=O)c1ccc(Nc2nc(NN)nc(-c3ccc(F)cc3)c2C#N)cc1 | 109% | 97.6% | 100% | 115% | 103% | 102% | 91.3% | 112% | 109% | 115% | 120% | 103% | 88.3% | 103% | 108% | 101% | 91.9% | 89.8% | 
COc1c(F)ccc(C(=O)Nc2ccc3nc(NC(=O)C4CCCN(S(=O)(=O)c5cccc(Br)c5)C4)sc3c2)c1F (stereo not drawn) | 80.8% | 85.7% | 82.7% | 75% | 57.8% | 89.4% | 80.8% | 85% |  | 94.9% | 90.9% | 88.4% | 79.3% | 82.9% | 76.4% | 112% | 89.5% | 49.3% | 118%
COc1ccc2[nH]c(=O)c(CSc3nccc(-c4ccc(OC)c(OC)c4)n3)cc2c1 | 16.4% | 16.2% |  | 26% | 5.92% (active) | -1.05% (active) |  | 24.5% | 42.7% | 44.2% | 15.7% | 33.6% | 16.1% | 24.4% | -10.2% (active) | 47.8% | 31.3% | 7.07% (active) | 26.4%
COc1ccccc1C(=O)NN1C(=O)/C(=C/C2=Cc3ccccc3OC2)SC1=S | 114% | 110% | 97.6% | 101% | 91.2% | 104% | 91.8% | 94% |  | 109% | 105% | 104% | 74% | 103% | 45.5% | 134% | 93.7% | 100% | 124%
CN1C(=O)/C(=C/c2ccc(C(=O)Nc3ncc(Cc4ccc(Cl)cc4Cl)s3)cc2)SC1=S | 25.7% | 19.7% | 66.6% | 72.7% | 38.9% | 17.1% |  | 29.7% | 41% | 19.7% | 63% | 36.1% | 40.4% | 31.3% | 30.1% | 87.6% | 40.2% | 31.1% | 71.4%
COc1c(F)ccc(C(=O)Nc2ccc3nc(NC(=O)C4CCCN(S(=O)(=O)c5ccc(Cl)cc5)C4)sc3c2)c1F (stereo not drawn) | 72.8% | 72.1% | 82.5% | 70.3% | 55.9% | 72.3% |  | 76% | 89.4% | 88% | 85.1% | 82% | 62.9% | 86.7% | 68.9% | 96.4% | 85.5% | 38.8% | 103%
COc1c(F)ccc(C(=O)Nc2ccc3nc(NC(=O)C4CCCN(S(=O)(=O)c5ccc(C#N)cc5)C4)sc3c2)c1F (stereo not drawn) | 90.1% | 85.8% | 100% | 89.3% | 81.9% | 82.5% |  | 95.4% | 105% | 97.1% | 96.2% | 94.6% | 68.8% | 97.4% | 90.6% | 101% | 92.2% | 62.4% | 112%
CN(C)CCCNC(=O)c1cc(NC(=O)c2cc(NC(=O)c3ccc(C#Cc4ccccc4)cc3)cn2C)cn1C | -20.6% (active) | -68.4% (active) |  | -91.6% (active) | -30.8% (active) | -93.7% (active) | -33.1% (active) | -100% (active) | 47.1% | -88.8% (active) | 27% | -18.5% (active) | 36.1% | 19.2% | 18.6% | 83.5% | -24.3% (active) | -29.5% (active) | 42.9%
COc1ccc(-c2nc3cc(C)ccc3n2CC(=O)N=Nc2c(O)[nH]c3ccc(Cl)cc23)cc1 | -71.2% (active) | -71.1% (active) |  | -73.9% (active) | 9.75% (active) | -36.2% (active) | -52.3% (active) | -93.4% (active) |  | 47.9% | -49.5% (active) | -62.6% (active) | 41.7% | 5.37% (active) | 33% | 101% | 54.9% | 11% | 21.6%
